Compound activity (PubChem BioAssay)
Only some compounds are listed: those with a hit (about 2.5% of all), similar ones and a draw of the others.
MEKK3 PB1 HTS = raises or lowers MEK5 binding to the human MEKK3 PB1 domain; bead-based flow cytometry, Alexa488-MEK5 binding to MEKK3; actives lie on both sides; 0 = blocked by unlabeled MEK5, 100 = vehicle; binding response (% of control), % at 10 µM; hit rate 1.4% among 290,000; AID 1529;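 active means binding response more than 3 SD above or below the average of its plate-row segment, actives on both sides; inconclusive means wells at one plate position flagged as instrument error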;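 further: Alexa488 bead fluorescence after subtracting the streptavidin-only scavenger bead signal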
Target sequence (Q99759 whole entry, looked up, the tested form may be a part): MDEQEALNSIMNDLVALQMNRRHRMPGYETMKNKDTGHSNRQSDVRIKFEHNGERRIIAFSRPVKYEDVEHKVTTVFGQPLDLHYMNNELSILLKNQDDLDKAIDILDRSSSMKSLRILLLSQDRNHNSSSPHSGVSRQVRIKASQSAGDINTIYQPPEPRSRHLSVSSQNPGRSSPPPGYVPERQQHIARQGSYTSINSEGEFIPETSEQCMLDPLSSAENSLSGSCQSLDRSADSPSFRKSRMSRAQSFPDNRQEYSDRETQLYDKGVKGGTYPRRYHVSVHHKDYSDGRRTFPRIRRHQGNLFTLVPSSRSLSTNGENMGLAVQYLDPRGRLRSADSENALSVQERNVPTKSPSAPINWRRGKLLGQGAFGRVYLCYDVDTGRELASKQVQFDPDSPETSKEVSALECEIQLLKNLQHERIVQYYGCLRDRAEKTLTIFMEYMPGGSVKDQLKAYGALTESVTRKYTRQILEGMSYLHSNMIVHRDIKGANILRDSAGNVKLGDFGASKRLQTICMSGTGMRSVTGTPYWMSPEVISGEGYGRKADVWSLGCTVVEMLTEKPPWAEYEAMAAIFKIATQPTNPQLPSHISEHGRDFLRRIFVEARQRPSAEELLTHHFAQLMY
MEKK2wt PB1 HTS = raises or lowers MEK5 binding to wildtype human MEKK2 PB1 domain | Q9Y2U5 | bead flow cytometry, Alexa488-MEK5 binding to MEKK2 WT; actives lie on both sides | binding response (% of control), % at 10 µM | hit rate 1.1% among 290,000; in the data active means binding response below about 67% or above about 130%; inconclusive means no clear call, values can overlap the other calls; inactive means in between
GRK2 inh = inhibitors of human GRK2 displacing RNA aptamer; P25098; bead flow cytometry, FAM-aptamer displacement from GRK2; inhibition of aptamer binding, % at 10 µM; hit rate 0.59% among 330,000;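 active means inhibition of aptamer binding above 40%, roughly 3 SD of noise, on plates passing a quality check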;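 further: median bead fluorescence of bound FAM aptamer so fluorescent compounds give negative values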
MEKK2 mut-MEK5 = signal of MEK5 binding to mutant human MEKK2 PB1 domain | bead flow cytometry, Alexa488-MEK5 binding to MEKK2 mutant | percent response, % at 10 µM | hit rate 0.35% among 290,000; in the data active means percent response above about 24%, passing the limit was not always enough
GRK2 CP1 = confirmation of human GRK2 inhibitors displacing RNA aptamer | hit rate 4% among 2,000 | aptamer displacement, % at 10 µM | shares compounds with GRK2 inh | bead-bound GRK2, FAM-aptamer displacement, flow cytometry;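 active means aptamer displacement above 40%, near three times the noise of non-fluorescent compounds, on plates passing quality checks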;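 further: negative values mostly reflect intrinsic compound fluorescence rather than true enhancement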
Aptamer quench SP = aptamer fluorescence quenching in GRK2 counter-screen; shares compounds with GRK2 inh; Carboxyfluorescein RNA aptamer on beads, flow cytometry quenching; stronger effect = lower value; fluorescence response (% of DMSO), % at 10 µM; 2,000 tested, under 10 active; AID 504580;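 active means compounds that quench the bead-bound fluorescent RNA probe, cutting fluorescence to under half of the solvent control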;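 further: counterscreen run without GRK2 so only probe quenching by compound is measured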
GRK2 CP2 = confirmation of human GRK2 inhibitors binding RNA aptamer site | inhibition of aptamer binding, % at 10 µM | shares compounds with GRK2 inh | 360 tested, under 10 active | bead-bound GRK2, FAM-aptamer displacement, flow cytometry;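 active means inhibition of aptamer binding above 40%, about triple the noise seen with nonglowing compounds, on plates passing quality control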;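 further: negative values mostly come from compounds that fluoresce themselves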
FAM quench SP = aptamer fluorescence quenching in GRK2 counter-screen. 360 tested, under 10 active. carboxyfluorescein RNA aptamer beads, flow cytometry quenching; stronger effect = lower value. fluorescence response vs DMSO, % at 10 µM. shares compounds with GRK2 inh;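 active means response vs DMSO under 50%, meaning signal dropped by over half, treated as fluorescence quencher; inconclusive means no clear call, values can overlap the other calls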;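 further: labelled aptamer on streptavidin beads without GRK2 as a quench counter-screen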
Each line names hits and unclear results; the compound was inactive in the other large screens (follow-up assays come after a bar, where shown); [ ] = dose if it differs, or a comment.

O=C(Nc1ccccc1N1CCOCC1)c1ccc2ccccc2c1	none
O=C(Cc1cccs1)Nc1nnc(SCc2cccc3ccccc23)s1	none
COc1ccc(Oc2nc(-c3ccccc3)ncc2S(=O)(=O)c2ccccc2)cc1	none
CC(=O)NC(c1cccc([N+](=O)[O-])c1)c1ccc2cccnc2c1O (stereo not drawn)	none
O=C(N/C(=C/c1ccc(Cl)cc1)C(=O)N1CCCC1)c1ccccc1	none
COc1ccc(OC)c(-n2c(O)cnc2Nc2nc(C)cc(C)n2)c1	none
C=C(C)CSc1nc2sc3c(c2c(=O)n1-c1ccccc1)CCN(C)C3	none | GRK2 CP1 inactive | Aptamer quench SP inactive
Cc1ccc(NC(=O)CS(=O)CC(=O)Nc2ccc(N3CCOCC3)cc2)cc1Cl (stereo not drawn)	GRK2 inh 70 | GRK2 CP1 inactive | Aptamer quench SP inactive
Cc1ccc2cc(CCNC(=O)C(=O)c3c[nH]c4ccccc34)c(=O)[nH]c2c1	GRK2 inh 71 | GRK2 CP1 inactive | Aptamer quench SP inactive
CCCCSCCCNC(=O)c1ccc2c(c1)N(CC)C(=O)c1ccccc1S2=O (stereo not drawn)	GRK2 inh 47.0 | GRK2 CP2 inactive | FAM quench SP inactive
Cc1ccc2c(c1)/C(=C/c1ccco1)C(=O)N2	GRK2 inh 94 | GRK2 CP1 inactive | Aptamer quench SP inactive
S=C(c1ccc2c(c1)OCO2)N1CCCCC1	none
N/C(=N\OC(=O)C1CCCCC1)c1ccccn1	GRK2 inh 83 | GRK2 CP1 inactive | Aptamer quench SP inactive
COc1ccc(N2CCN(Cc3cc(OC)c(O)c([N+](=O)[O-])c3)CC2)cc1	none
CN(C)c1nc(Nn2cnnc2)nc(N(C)C)n1	none
C[C@H]1CC[C@]2(O[C@H](CCO)C[C@H](O)[C@H]2O)O1	none
O=C(NC1CC1)c1cccc(NC(=O)c2cnn(-c3ccccc3)n2)c1	none (no result: MEKK3 PB1 HTS, MEKK2wt PB1 HTS, MEKK2 mut-MEK5) | GRK2 CP1 inactive | Aptamer quench SP inactive
O=C(Nc1ccccc1N1CCCCC1)c1ccco1	GRK2 inh 49 | GRK2 CP1 inactive | Aptamer quench SP inactive
Clc1nccc(N2CCN(c3ccccc3Cl)CC2)n1	none (no result: MEKK3 PB1 HTS, MEKK2wt PB1 HTS, MEKK2 mut-MEK5)
Cc1cnc(C(=O)Nc2ccccc2-n2cccc2)cn1	none
Cc1ccc(C(=O)NCCCNCCCNC(=O)c2ccc(C)nc2)cn1	GRK2 inh 45 | GRK2 CP1 inactive | Aptamer quench SP inactive
COc1cnn(-c2ccc(C)cc2)c(=O)c1Br	none | GRK2 CP1 inactive | Aptamer quench SP inactive
Cc1cc(N)nc(SCC(=O)N2C(C)CCCC2C)n1 (stereo not drawn)	GRK2 inh 50 | GRK2 CP1 inactive | Aptamer quench SP inactive
COc1ccc(C(=O)N[C@H](C(=O)Nc2nc3c(s2)CCCC3)C(C)C)cc1	none
COC(=O)c1c(NC(=O)Cc2ccccc2)sc2c1CC(C)(C)NC2(C)C	none
CCc1cc2c(=O)c(-c3nc4ccccc4[nH]3)coc2c(CN2CCCCC2C)c1O (stereo not drawn)	none
COC(=O)c1ccccc1Sc1snnc1C	none
COc1cc(NC(=O)C2CCCO2)c(C(=O)O)cc1OC (stereo not drawn)	none | GRK2 CP1 inactive | Aptamer quench SP inactive
CCOC(=O)c1sc2ncc([N+](=O)[O-])cc2c1N	none
CCOC(=O)CC(=O)CSc1ccc2nnc(-c3ccc(C)cc3)n2n1	GRK2 inh 100 | GRK2 CP1 inactive | Aptamer quench SP inactive
COc1ccc(-c2csc(NC(=S)NC(=O)/C=C/c3ccccc3)n2)cc1Br	none
S=C(Nc1ccccc1Cl)N1CCN(Cc2ccccc2)CC1	none
O=C(NCc1ccc(Cl)cc1)C(=O)c1cn(CC(=O)N2CCOCC2)c2ccccc12	GRK2 inh 45 | GRK2 CP1 inactive | Aptamer quench SP inactive
COc1ccc(N(CC(=O)Nc2cc(Cl)ccc2OC)S(=O)(=O)c2c(C)[nH]c(=O)[nH]c2=O)cc1	none
COc1ccc(C)cc1NC(=O)CN1CCN(c2ccccc2F)CC1	none
Cc1ccccc1N=C1N=C(N)c2ccccc21	none
CCCc1nnc(NC(=O)CCS(=O)(=O)c2ccccc2)s1	none | GRK2 CP1 inactive | Aptamer quench SP inactive
CCCC(=O)NCCc1nc2ccccc2n1CCC	none
COc1ccc2sc(N(CCCN(C)C)C(=O)c3ccc(C(=O)c4ccccc4)cc3)nc2c1	none (no result: MEKK3 PB1 HTS, MEKK2wt PB1 HTS, MEKK2 mut-MEK5)
CN1C/C(=C/c2ccsc2)C(=O)/C(=C/c2ccsc2)C1	GRK2 inh 63 | GRK2 CP1 inactive | Aptamer quench SP inactive
C/C(=N\OCc1ccccc1C#N)c1cc2ccccc2o1	GRK2 inh 47 | GRK2 CP1 inactive | Aptamer quench SP inactive
COc1ccc(CSC(=N)N)cc1[N+](=O)[O-]	none
O=C(NC1CCCCC1)c1ccc(S(=O)(=O)N2CCCC2)cc1	none
Cn1c(SCc2cccc([N+](=O)[O-])c2)nc2ccccc2c1=O	GRK2 inh 47 (no result: MEKK3 PB1 HTS, MEKK2wt PB1 HTS, MEKK2 mut-MEK5) | GRK2 CP1 inactive | Aptamer quench SP inactive
Cc1ccc2c(c1)n([O-])c1c([n+]2=O)CCCC1	GRK2 inh 52 | GRK2 CP1 inactive | Aptamer quench SP inactive
CCOC(=O)C1CCCN(CCC(C)c2ccccc2)C1 (stereo not drawn)	GRK2 inh 78 | GRK2 CP1 inactive | Aptamer quench SP inactive
Cc1cc(C)cc(N=Cc2ccc([N+](=O)[O-])s2)c1	none
COc1ccc(OCCN2CCN(C(=O)c3ccc(OC(F)F)c(OC)c3)CC2)cc1	GRK2 inh 56 | GRK2 CP1 inactive | Aptamer quench SP inactive
CC(=O)Nc1nc2cc([N+](=O)[O-])ccc2s1	none (no result: MEKK3 PB1 HTS, MEKK2wt PB1 HTS, MEKK2 mut-MEK5)
S=C(N=Nc1ccccc1)NNc1ccccc1	GRK2 inh 42 | GRK2 CP1 inactive | Aptamer quench SP inactive
O=C(CSc1nnc(Cn2c(=O)sc3ccccc32)n1-c1ccccc1)NCC1CCCO1 (stereo not drawn)	none
COc1ccc([C@H]2CC(=O)C=C(c3cccc(Cl)c3)C2)cc1OC	none (no result: MEKK3 PB1 HTS, MEKK2wt PB1 HTS, MEKK2 mut-MEK5)
